Results reported in PubChem BioAssay.
The source made the active and inactive calls. Rule as the data show it, unless noted: active = inhibition above about 25%; inactive = the rest.

Columns and labels:
[1] = target: Nuclear receptor coactivator 3 (Homo sapiens) (UniProt Q9Y6Q9); assay: NCOA3 GAL4-fusion reporter inhibition – cell-based, luminescence, quadruplicate, confirmation (AID 588792;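 active = mean inhibition over 43.08%, the solvent-only control mean plus 3 SD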;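 also: 0% = DMSO treated cells and 100% = gossypol at 36 µM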); conditions: HEK293 GAL4-SRC3 luciferase reporter, at 3.6 µM, active compounds read high
[2] = system: transactivating tegument protein VP16 (Human herpesvirus 1), Gal4-VP16 luciferase reporter; assay: repression of VP16-driven luciferase reporter – cell-based, luminescence, high throughput, counter-screen for SRC3 inhibitor project (AID 588794; in the data active = inhibition above about 30%); conditions: mammalian cells, at 3.6 µM, active compounds read high
[3] = target: Nuclear receptor coactivator 1 (Homo sapiens) (UniProt Q15788); assay: NCOA1 GAL4-fusion reporter inhibition – cell-based, luminescence, quadruplicate, confirmation (AID 588820;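 active = mean inhibition above 46.68%, the untreated control wells mean plus 3 SD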;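 also: 0% = DMSO wells and 100% = gossypol 36 µM treated wells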); conditions: HEK293 GAL4-SRC1 luciferase reporter, at 3.6 µM, active compounds read high
[4] = repression of VP16-driven luciferase reporter – cell-based, luminescence, high throughput, counter-screen for SRC1 inhibitor project (AID 588824); conditions: cell-based VP16 transactivation luciferase luminescence; at 3.6 µM; active compounds read high
[5] = StAR promoter reporter inhibitors, counter-screen for LRH-1 inverse agonist project, cell-based, luminescence, high throughput (AID 651611; in the data active = inhibition above about 28%); conditions: StAR promoter luciferase reporter counterscreen, at 3.6 µM, active compounds read high
[6] = target: Nuclear receptor subfamily 5 group A member 2 (Homo sapiens) (UniProt O00482); assay: NR5A2 activity suppression in reporter cells – cell-based, luminescence, confirmation (AID 651613; in the data active = inhibition above about 42%;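 also: HEK293T cells co-transfected with LRH-1 and StAR promoter luciferase reporter; 0% = vehicle wells and 100% = parental cells lacking receptor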); conditions: cell-based LRH-1 luciferase reporter, inverse agonism; at 3.6 µM; active compounds read high
[7] = target: Steroidogenic factor 1 (Homo sapiens) (UniProt Q13285); assay: inverse agonism at SF1 nuclear receptor – cell-based, luminescence, high throughput, counter-screen for LRH-1 inverse agonist project (AID 651614; in the data active = inhibition above about 44%;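 also: cells cotransfected with StAR promoter reporter and SF1 expression vector; 0% = vehicle on cells with receptor and 100% = vehicle on cells lacking receptor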); conditions: cell-based SF1 luciferase reporter, at 3.6 µM, active compounds read high
[8] = compounds suppressing VP16-driven luciferase signal – cell-based, luminescence, high throughput, counter-screen for LRH-1 inverse agonist project (AID 651615; in the data active = inhibition above about 33%); conditions: Gal4-VP16 luciferase reporter cells, at 3.6 µM, active compounds read high
[9] = system: transactivating tegument protein VP16 (Human herpesvirus 1); assay: compounds suppressing VP16-driven luciferase signal – cell-based, luminescence, single concentration, counter-screen for SRC2 inhibitor project (AID 652007; in the data active = inhibition above about 36%); conditions: cell-based VP16 transactivation luciferase reporter, at 8.9 µM, active compounds read high
[10] = target: Nuclear receptor coactivator 2 (Homo sapiens) (UniProt Q15596); assay: inhibition of GAL4-SRC2 driven luciferase expression – cell-based, luminescence, HEK293, triplicate, confirmation (AID 652008;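 active = mean inhibition above 46.5%, the solvent-only control mean plus 3 SD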;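 also: 0% = DMSO-treated cells and 100% = Gossypol at 36 µM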); conditions: HEK293 GAL4-SRC2 luciferase reporter, at 8.9 µM, active compounds read high

Measured: inhibition

Nuclear receptor coactivator 2 (Homo sapiens), sequence (Q15596 whole entry, looked up, the tested form may be a part): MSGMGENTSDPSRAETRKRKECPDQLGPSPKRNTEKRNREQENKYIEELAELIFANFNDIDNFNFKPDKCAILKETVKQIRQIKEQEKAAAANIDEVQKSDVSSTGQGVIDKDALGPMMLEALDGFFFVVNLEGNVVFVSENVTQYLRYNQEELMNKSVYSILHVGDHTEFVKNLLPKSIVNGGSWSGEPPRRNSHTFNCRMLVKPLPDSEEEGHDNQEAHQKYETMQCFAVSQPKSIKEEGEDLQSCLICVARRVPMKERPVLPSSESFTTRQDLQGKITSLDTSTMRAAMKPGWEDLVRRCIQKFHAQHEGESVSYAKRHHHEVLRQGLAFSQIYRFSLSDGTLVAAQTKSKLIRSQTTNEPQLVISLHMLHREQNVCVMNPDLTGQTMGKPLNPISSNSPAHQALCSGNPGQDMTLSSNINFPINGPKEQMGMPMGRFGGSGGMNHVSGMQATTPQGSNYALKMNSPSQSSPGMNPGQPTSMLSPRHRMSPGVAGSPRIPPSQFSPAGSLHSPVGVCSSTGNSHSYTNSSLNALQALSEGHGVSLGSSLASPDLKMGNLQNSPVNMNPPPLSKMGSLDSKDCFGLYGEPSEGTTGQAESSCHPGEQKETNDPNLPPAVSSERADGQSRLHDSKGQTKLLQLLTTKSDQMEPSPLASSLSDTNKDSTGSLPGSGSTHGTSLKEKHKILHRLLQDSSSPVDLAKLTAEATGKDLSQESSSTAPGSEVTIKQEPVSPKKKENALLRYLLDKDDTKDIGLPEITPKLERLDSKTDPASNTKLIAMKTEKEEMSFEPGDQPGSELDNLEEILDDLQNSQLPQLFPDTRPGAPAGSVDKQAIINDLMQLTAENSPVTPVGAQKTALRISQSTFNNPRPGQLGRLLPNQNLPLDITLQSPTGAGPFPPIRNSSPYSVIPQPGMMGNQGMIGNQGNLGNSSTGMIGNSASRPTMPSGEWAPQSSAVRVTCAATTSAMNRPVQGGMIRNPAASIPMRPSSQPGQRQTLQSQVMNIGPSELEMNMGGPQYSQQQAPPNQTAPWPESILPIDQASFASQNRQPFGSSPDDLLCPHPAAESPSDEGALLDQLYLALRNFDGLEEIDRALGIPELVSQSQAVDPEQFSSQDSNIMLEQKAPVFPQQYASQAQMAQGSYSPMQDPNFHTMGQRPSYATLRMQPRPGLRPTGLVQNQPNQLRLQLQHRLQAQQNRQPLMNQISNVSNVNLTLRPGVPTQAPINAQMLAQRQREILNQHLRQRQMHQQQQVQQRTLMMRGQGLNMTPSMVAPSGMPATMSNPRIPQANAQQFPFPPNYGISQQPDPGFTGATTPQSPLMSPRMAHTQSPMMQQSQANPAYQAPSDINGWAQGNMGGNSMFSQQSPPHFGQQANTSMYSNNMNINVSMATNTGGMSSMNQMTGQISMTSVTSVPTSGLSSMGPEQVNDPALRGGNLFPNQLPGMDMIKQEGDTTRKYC
Nuclear receptor coactivator 3 (Homo sapiens), sequence (Q9Y6Q9 whole entry, looked up, the tested form may be a part): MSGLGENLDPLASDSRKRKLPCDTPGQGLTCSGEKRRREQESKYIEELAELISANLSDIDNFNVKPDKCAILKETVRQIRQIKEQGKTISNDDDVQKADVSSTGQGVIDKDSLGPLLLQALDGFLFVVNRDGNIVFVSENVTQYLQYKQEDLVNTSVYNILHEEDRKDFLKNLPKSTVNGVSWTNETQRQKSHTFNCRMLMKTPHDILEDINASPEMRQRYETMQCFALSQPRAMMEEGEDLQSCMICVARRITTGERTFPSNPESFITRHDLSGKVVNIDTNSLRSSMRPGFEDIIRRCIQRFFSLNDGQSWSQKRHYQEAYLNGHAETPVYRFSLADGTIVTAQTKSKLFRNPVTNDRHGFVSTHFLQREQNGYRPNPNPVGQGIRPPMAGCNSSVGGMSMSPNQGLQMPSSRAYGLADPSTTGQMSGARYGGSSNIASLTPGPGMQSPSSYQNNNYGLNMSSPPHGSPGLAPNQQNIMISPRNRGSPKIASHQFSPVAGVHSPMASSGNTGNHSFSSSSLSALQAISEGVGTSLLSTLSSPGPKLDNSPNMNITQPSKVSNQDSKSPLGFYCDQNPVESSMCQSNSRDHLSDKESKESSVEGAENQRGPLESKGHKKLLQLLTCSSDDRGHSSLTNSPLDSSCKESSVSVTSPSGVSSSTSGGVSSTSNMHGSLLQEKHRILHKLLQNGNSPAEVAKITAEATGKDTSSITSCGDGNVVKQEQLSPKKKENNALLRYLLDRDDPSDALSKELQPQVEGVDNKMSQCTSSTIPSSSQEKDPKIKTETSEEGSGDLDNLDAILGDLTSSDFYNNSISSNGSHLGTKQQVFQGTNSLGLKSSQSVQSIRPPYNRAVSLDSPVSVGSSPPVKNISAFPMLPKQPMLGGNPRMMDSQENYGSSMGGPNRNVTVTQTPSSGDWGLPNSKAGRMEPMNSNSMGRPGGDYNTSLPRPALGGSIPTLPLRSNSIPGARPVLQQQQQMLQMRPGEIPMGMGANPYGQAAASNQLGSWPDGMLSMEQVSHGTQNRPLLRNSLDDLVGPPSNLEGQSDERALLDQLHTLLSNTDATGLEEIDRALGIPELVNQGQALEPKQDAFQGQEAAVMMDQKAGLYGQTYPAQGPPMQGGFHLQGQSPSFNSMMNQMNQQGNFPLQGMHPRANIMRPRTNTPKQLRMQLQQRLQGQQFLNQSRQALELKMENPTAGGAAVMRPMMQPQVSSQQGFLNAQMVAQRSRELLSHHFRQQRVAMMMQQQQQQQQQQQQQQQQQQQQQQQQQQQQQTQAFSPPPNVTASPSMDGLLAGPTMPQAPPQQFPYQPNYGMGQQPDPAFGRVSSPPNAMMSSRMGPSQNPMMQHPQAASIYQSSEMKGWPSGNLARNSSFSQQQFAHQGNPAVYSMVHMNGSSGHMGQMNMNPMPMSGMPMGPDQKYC
Nuclear receptor subfamily 5 group A member 2 (Homo sapiens), sequence (O00482 whole entry, looked up): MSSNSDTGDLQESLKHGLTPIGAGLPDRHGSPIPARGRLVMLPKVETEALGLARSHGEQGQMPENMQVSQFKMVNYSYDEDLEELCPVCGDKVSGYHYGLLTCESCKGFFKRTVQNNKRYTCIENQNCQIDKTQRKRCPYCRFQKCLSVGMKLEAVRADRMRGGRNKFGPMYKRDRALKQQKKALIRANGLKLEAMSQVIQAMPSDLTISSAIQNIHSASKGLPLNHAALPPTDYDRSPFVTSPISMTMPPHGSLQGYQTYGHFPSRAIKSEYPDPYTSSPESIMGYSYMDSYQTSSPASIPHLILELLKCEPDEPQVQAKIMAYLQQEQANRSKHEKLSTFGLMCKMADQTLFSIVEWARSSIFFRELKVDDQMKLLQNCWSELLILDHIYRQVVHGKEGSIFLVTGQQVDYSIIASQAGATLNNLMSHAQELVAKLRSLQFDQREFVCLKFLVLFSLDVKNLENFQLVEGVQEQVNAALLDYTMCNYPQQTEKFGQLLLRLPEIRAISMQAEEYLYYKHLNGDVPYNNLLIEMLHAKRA
Nuclear receptor coactivator 1 (Homo sapiens), sequence (Q15788 whole entry, looked up, the tested form may be a part): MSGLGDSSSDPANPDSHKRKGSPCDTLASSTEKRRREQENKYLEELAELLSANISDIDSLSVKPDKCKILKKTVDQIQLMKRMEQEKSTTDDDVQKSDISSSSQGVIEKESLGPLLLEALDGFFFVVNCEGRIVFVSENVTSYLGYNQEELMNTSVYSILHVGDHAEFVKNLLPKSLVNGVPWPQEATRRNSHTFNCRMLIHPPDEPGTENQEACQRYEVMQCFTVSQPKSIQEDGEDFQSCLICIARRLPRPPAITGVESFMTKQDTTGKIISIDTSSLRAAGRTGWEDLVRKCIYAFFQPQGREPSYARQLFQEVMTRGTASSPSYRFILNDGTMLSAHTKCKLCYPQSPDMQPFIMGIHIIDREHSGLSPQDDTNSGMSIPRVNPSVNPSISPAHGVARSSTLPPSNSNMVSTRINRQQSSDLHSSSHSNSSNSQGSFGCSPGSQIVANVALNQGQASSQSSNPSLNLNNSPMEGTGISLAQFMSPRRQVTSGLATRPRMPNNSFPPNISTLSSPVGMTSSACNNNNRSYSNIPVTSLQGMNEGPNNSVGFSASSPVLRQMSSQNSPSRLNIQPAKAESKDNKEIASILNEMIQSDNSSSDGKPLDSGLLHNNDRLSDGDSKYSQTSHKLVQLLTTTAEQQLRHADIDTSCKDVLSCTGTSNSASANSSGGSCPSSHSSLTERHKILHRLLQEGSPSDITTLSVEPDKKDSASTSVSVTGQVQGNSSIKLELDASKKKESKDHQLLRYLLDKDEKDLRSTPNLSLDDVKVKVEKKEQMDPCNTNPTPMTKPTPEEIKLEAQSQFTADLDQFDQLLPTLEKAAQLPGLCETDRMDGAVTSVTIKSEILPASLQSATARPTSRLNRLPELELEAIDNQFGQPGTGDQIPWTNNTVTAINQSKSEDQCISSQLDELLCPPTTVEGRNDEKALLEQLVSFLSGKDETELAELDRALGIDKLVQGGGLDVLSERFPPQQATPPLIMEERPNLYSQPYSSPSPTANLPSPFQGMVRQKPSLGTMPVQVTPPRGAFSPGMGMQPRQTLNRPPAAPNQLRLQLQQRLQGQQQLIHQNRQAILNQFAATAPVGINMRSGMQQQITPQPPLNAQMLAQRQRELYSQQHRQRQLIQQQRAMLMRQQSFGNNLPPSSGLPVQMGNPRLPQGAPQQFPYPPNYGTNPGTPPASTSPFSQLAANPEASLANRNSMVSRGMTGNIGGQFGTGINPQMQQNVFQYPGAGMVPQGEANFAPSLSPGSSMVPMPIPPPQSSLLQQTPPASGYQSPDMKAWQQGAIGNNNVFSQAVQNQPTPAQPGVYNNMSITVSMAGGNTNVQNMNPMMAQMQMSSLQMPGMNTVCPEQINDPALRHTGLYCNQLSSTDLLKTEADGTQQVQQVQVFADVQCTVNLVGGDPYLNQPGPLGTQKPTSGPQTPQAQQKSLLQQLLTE

O=NN(CC(=O)NNc1ccccc1)CC(=O)NNc1ccccc1
active: [2] 29.9% | [4] 27.5% | [5] 37.4% | [6] 58.7% | [7] 53.1% | [8] 67.5%
inactive: [1] 22.6% | [3] 9.03%

Cc1cc2c(=Cc3ccc(N(C)C)cc3)c3ccccc3n2[n+]1C
active: [1] 44.8% | [2] 74.8% | [4] 74.5% | [5] 76.2% | [6] 108% | [7] 89.4% | [8] 93.4%
inactive: [3] 23.9%

CCOC(=O)C(C(C)=O)c1c(Br)c(O)c(O)c2c(C(=O)c3ccc(C)cc3)coc12 (configuration not stated)
active: [1] 57.6% | [4] 31.2% | [5] 60.4% | [6] 94.8% | [7] 83.7% | [8] 81.6%
inactive: [2] 12.5% | [3] 12.7%

CC1Cc2cc(-c3csc(NC(=O)Cc4cccs4)n3)ccc2N1S(C)(=O)=O (configuration not stated)
inactive: [1] 14.4% | [3] -1.43%
active: [2] 42.5% | [4] 57.8% | [5] 47.4% | [6] 63.7% | [7] 62% | [8] 69.9%

CN(C)c1ccc(/C=C/c2ccc3c4ccccc4ccc3[n+]2-c2ccccc2)cc1
active: [1] 70.9% | [2] 82.3% | [3] 50.2% | [4] 79.4% | [5] 71.9% | [6] 104% | [7] 92.5% | [8] 83%

NC1=C(Br)C(=O)c2ncccc2C1=O
active: [1] 72.1% | [2] 60.8% | [3] 49.1% | [4] 54.8% | [5] 70.9% | [6] 92.9% | [7] 84.3% | [8] 79.3%

OC[C@H]1O[C@@H](n2cnc3c(NCc4ccco4)ncnc32)[C@H](O)[C@@H]1O
active: [1] 58% | [2] 44.6% | [4] 51.8% | [5] 55.1% | [6] 52.9% | [7] 51.4% | [8] 61.4%
inactive: [3] 42.5%

NCCCNc1nc(N)c([N+](=O)[O-])c(NC2CCCCC2)n1
active: [1] 62.2% | [2] 42.4% | [4] 27.1% | [5] 84.7% | [6] 98.5% | [7] 82.5% | [8] 88.1%
inactive: [3] 7.71%

CCC(NC(=O)Nc1nnc(C(F)(F)F)s1)(C(F)(F)F)C(F)(F)F
active: [1] 60.7% | [2] 82% | [3] 50.1% | [4] 85.6% | [5] 79.3% | [6] 103% | [7] 90.6% | [8] 90.5%

O=C1NC(=O)C(c2ccc(F)cc2)N1 (configuration not stated)
inactive: [1] 3.02% | [2] -3.31% | [3] -2.47% | [4] -5.94% | [5] 11% | [6] 8.89% | [7] 2.89% | [8] 4.11%

CCOc1ccc(C(=O)Nc2cnn(Cc3ccc(Cl)c(Cl)c3)c2)cc1
inactive: [1] 16% | [3] 26.8%
active: [2] 44.1% | [4] 36.8% | [5] 39% | [6] 62.7% | [7] 60.1% | [8] 70.5%

CCN1CCN(/C=N/c2nc3c(s2)CCCC3)CC1
inactive: [1] 19.2% | [2] -9.09% | [3] -62.9% | [4] -59.3% | [5] -69.4% | [6] -91.2% | [7] -86.7% | [8] -69.9%

CC[n+]1ccccc1/C=C1\Sc2ccc(C)cc2N1C
inactive: [1] 25.7% | [3] 23.8%
active: [2] 64.6% | [4] 67.7% | [5] 40% | [6] 75.7% | [7] 70.3% | [8] 74.5%

CCc1ccccc1Nc1nn2c(=O)c3ccc(C(=O)NCc4ccccn4)cc3nc2s1
inactive: [1] 33.3% | [3] 42%
active: [2] 61.3% | [4] 59.9% | [5] 57.3% | [6] 67.3% | [7] 76% | [8] 72%

COc1ccc2cc3c(N)nn(C(=O)c4ccccc4[N+](=O)[O-])c3nc2c1
active: [1] 76.5% | [2] 59.9% | [3] 64.8% | [4] 61.3% | [5] 44.6% | [6] 67.5% | [7] 46.9% | [8] 78% | [10] 46.6%
inactive: [9] 3.64%

O=C(O)c1ccc(N/N=C/c2ccc3nccnc3c2)cc1
inactive: [1] 17.8% | [2] 10.9% | [3] -44.9% | [4] 10.3% | [6] 21.4% | [8] 14.8%
active: [5] 48.4% | [7] 61% | [9] 42.2% | [10] 75.5%

O=C(O)C1CCCCC1C(=O)Nc1ccc2c(c1)OCCO2 (configuration not stated)
inactive: [1] -6.32% | [2] -0.43% | [3] -18.1% | [4] -13.8% | [5] -0.9% | [6] -1.32% | [7] -1.69% | [8] 0% | [9] -11.1% | [10] 26.9%
